# According to PubChem BioAssay AID1814 (Broad Institute, 2009):
# Among all 300,000 compounds or so, about 22,000 (7.3%) were called active. About 2% were inconclusive and are not listed. The entries come from a sample that favours actives as a whole. Values without a mark were called inactive. Cut-off read from the data, not from the text of the source: active = activity score below about -60%; inconclusive = mostly about -28% to -61%; inactive = positive scores.
# Assay: Activators working through SNCA 5'UTR binding (MLPCN) (AID 1814)
# Conditions: alpha-synuclein 5'UTR reporter, activators screen; hits give low values; tested at 7.5 µM
row,SMILES,activity score
1,Cc1nc(-c2ccccc2)sc1C1(C)CC(c2cccnc2)=NO1 (stereo not given),-91.2% (active)
2,COc1ccc(C2NC(=O)c3ccccc3N2)cc1 (stereo not given),-70.6% (active)
3,CC(C)(C)c1ccc(NC(=O)NCc2ccco2)cc1,-123% (active)
4,COc1ccccc1NC(=O)c1ccc(C)s1,-227% (active)
5,CN(c1ccc(O)cc1)c1nc(-c2cccnc2)cs1,-137% (active)
6,Cc1ccc(-c2csc(NC(=O)Cc3cccs3)n2)cc1C,-200% (active)
7,CSc1nc(-c2ccccc2)nc(C(Cl)Cl)n1,114%
8,CCOc1cccc2c1OC1(CCCCC1)N1N=C(c3cccnc3)CC21 (stereo not given),-77% (active)
9,COc1ccc2occ(C(=O)c3ccc(N=C(C)N(C)C)cc3)c2c1,-75.8% (active)
10,COC(=O)/C(=C1\Oc2ccc(C(C)(C)C)cc2S1)C(F)(F)F,-189% (active)
11,Cc1c(C(=O)Nc2ccccn2)oc2ccc(Br)cc12,-122% (active)
12,CC1CCC(NC(=O)CNC(=O)c2ccc3ccccc3c2)CC1 (stereo not given),-74% (active)
13,CN(C(=O)CSc1nncc2ccccc12)C1CCCCC1,-107% (active)
14,O=C(Nc1ccc(N2CCOCC2)cc1)c1ccc2c(c1)OCO2,-121% (active)
15,Cc1cc(C(=O)COC(=O)CNC(=O)c2ccc(F)cc2)c(C)n1Cc1ccco1,-113% (active)
16,COc1cc(SC)ccc1C(=O)Nc1nc(C)cs1,96.2%
17,COc1ccc(C2CC(c3cccs3)=NN2c2ccccc2)cc1 (stereo not given),-69% (active)
18,COC(=O)c1ccc(CSc2ccc3nnc(-c4ccccc4)n3n2)o1,53.7%
19,O=C(NC1CCCC1)C(=O)c1c[nH]c2ccccc12,-81.6% (active)
20,NC(=O)CSc1nnc(NC(=O)c2ccc3ccccc3c2)s1,-88.3% (active)
21,O=C(CC1SCCNC1=O)Nc1ccc(Cl)c(Cl)c1 (stereo not given),-77.7% (active)
22,Clc1ccc(Cc2nnc(-c3cccs3)o2)cc1,-116% (active)
23,N/C(=N\OC(=O)c1ccc2c(c1)OCO2)c1ccc(Br)cc1,-162% (active)
24,CCC(C)(C)c1ccc(Oc2ccc(NC(=O)COC(=O)C3=COCCO3)cc2)cc1,90.6%
25,CC(C)n1c(O)c(N=Nc2ccccn2)c2ccccc21,-76.9% (active)
26,COc1ccc(C(C#N)Nc2ccc(C)cc2)cc1 (stereo not given),-61.8% (active)
27,O=C(NCCc1ccccc1)c1ccc2c(c1)N(Cc1ccccc1)CCS2,-105% (active)

row,SMILES,activity score
1,Fc1ccc(/C=N/Nc2nc(-c3cccnc3)nc3ccccc23)cc1,-70.9% (active)
2,C[C@@H]1C[C@@H]2O[C@H]2/C=C\C=C\C(=O)Cc2c(Cl)c(O)cc(O)c2C(=O)O1,-113% (active)
3,CC(C)OC(=O)c1sc2nc3c(cc2c1N)C(=O)CCC3,-182% (active)
4,Oc1ccc(-c2csc(Nc3cccnc3)n2)cc1,-116% (active)
5,CCN(CC)c1ccc(C(=O)OCC(=O)c2ccco2)cc1,-179% (active)
6,CN(c1cccc(NC(=O)Nc2ccc(Cl)cc2)c1)S(C)(=O)=O,-112% (active)
7,CC(=O)Nc1cccc(-c2csc(Nc3cccc(C)n3)n2)c1,-234% (active)
8,CCNC(=O)N1CCNC(=O)C1CC(=O)Nc1ccc(C(=O)OCC)cc1 (stereo not given),-69.7% (active)
9,Cc1ccc(OCc2nc3ccccc3n2C)cc1,-109% (active)
10,CCOC(=O)c1sc(-c2cccc([N+](=O)[O-])c2)cc1N,-129% (active)
11,Cc1ccc(/C=N/NC(=S)NC2CCCCC2)o1,-135% (active)
12,COc1ccc(C(=O)c2c3ccc([N+](=O)[O-])cc3[n+]([O-])n2CCCN)cc1,63.1%
13,O=C(O)c1ccccc1CSc1nc2ccccc2s1,-62.9% (active)
14,Cc1ccc(CSc2nc3[nH]ncc3c(=O)[nH]2)cc1,-78% (active)
15,Cc1ccc(C(=O)Nc2ccc(C)c(S(=O)(=O)N(C)C)c2)s1,-185% (active)
16,CCOc1ccc2[nH]c3nc(SCC(=O)NC4CCCC4)nnc3c2c1,-73.1% (active)
17,CC12CN3CCN(CC(C3)/C1=N\NC(=O)c1ccccc1N)C2,-83.3% (active)
18,Cc1ccc(NC(=O)C2CC2c2ccccc2)cc1 (stereo not given),-65.1% (active)
19,CN1CCN(c2ccc(NC(=O)c3ccccc3)cc2)CC1,-102% (active)
20,CSc1nc2ccc(NC(=O)c3c(F)cccc3F)cc2s1,-166% (active)
21,Cc1cc(Nc2ccc(Br)cc2)nc2ccccc12,-83.2% (active)
22,Cc1n[nH]c(C)c1S(=O)(=O)N1CCCC(C(=O)Nc2ccc(Br)cc2)C1 (stereo not given),-116% (active)
23,Cc1ccccc1Nc1nc(-c2cccnc2)cs1,-179% (active)
24,CN(C)S(=O)(=O)c1ccc2oc(SCC(=O)Nc3ccccc3F)nc2c1,-147% (active)
25,CSc1ccc(/C=N/NC(=O)c2cccc(Cl)c2)cc1,-142% (active)
26,Cc1cc(/C=N/NC(=O)c2cccnc2)c(C)n1CC(C)C,-116% (active)
27,O=C(Nc1ccc(Cl)cc1)/C(=C1\CCCN1)[N+](=O)[O-],-97.2% (active)

row,SMILES,activity score
1,Cc1ccc2nc(/C(C#N)=C\c3ccc(OC(=O)c4cccs4)cc3)[nH]c2c1,-283% (active)
2,O=C(Nc1cccc(Br)c1)c1ccc2snnc2c1,-93% (active)
3,NC(=O)COc1ccc(C23CC4CC(CC(C4)C2)C3)cc1,-101% (active)
4,O=C(CSc1nc2ccccc2[nH]1)c1cccs1,-160% (active)
5,S=C(NCCc1ccccc1)Nc1ccccc1,-89.3% (active)
6,CC(c1ccccn1)N(C)C(=O)c1ccc2nc(Cc3cccc(Cl)c3)oc2c1 (stereo not given),-80.8% (active)
7,CC(C)(C)C(=O)Nc1ccc(C(=O)N/N=C/c2ccccc2OC(=O)c2ccc(Cl)cc2Cl)cc1,65.2%
8,CCNc1nc(-c2cc3ccccc3o2)cs1,-187% (active)
9,O=C(NCCc1ccccc1)Oc1ccc(Cl)cc1,-107% (active)
10,O=C(Cc1cccc2ccccc12)NNC(=O)Nc1ccc(Cl)cc1,-112% (active)
11,COc1ccc(C2Nc3ccccc3C(=O)N2c2ccc(Cl)cc2)cc1Cn1cc([N+](=O)[O-])cn1 (stereo not given),-111% (active)
12,Cn1c(Nc2cccc(Cl)c2)nc2ccccc21,-63.6% (active)
13,Clc1ccc(Nc2ccc3ccccc3n2)cc1,-61.9% (active)
14,CCC(=O)Nc1ccc(C(=O)Nc2cccc(OC)c2)cc1,-74.7% (active)
15,Cc1c(C(N)=O)sc2ncn(CCOc3ccccc3)c(=O)c12,-66.2% (active)
16,Cc1cccc(OC(=O)c2sc3ncn(C)c(=O)c3c2C)c1,-210% (active)
17,Cc1nnc(NC(=O)/C=C/c2ccco2)s1,-101% (active)
18,Cc1ccc(-n2ncc3c(Nc4cccc(C(=O)O)c4)ncnc32)cc1,-200% (active)
19,O=c1oc2cc(O)ccc2cc1-c1ccc(F)cc1,-115% (active)
20,CCc1ccc(NC2Nc3cc(C)nn3S2)cc1 (stereo not given),-79.3% (active)
21,COc1cccc2[nH]c(C(=O)NCCc3ccccc3)cc12,-162% (active)
22,Cc1ccc(S(=O)(=O)NC(=O)Nc2nc(-c3ccc(F)c(F)c3)cs2)cc1,-61.5% (active)
23,CC(=O)c1sc(N/N=C/c2ccc(C(C)C)cc2)nc1C,-149% (active)
24,Cc1ccc2nc(N3CCN(C(=O)c4ccco4)CC3)sc2c1,-216% (active)
25,C=C(C)CSc1nnc(-c2ccc(C)cc2)n1N,-99.6% (active)
26,COc1ccc(C(=O)NC2=NCCS2)c(OC)c1,-111% (active)
27,Cc1ccoc1C(=O)Nc1cccc(Oc2ccccc2)c1,-137% (active)

row,SMILES,activity score
1,CCCCSc1nc2ccccc2[nH]1,-86.8% (active)
2,O=C(c1ccco1)N1CCN(C(=O)c2cc(-c3ccccc3F)no2)CC1,-156% (active)
3,O=C(Cc1ccc(F)cc1)N/N=C/c1ccc2c(c1)OCO2,-93.4% (active)
4,CCc1c(C)c2ccc(OC3CCCCC3=O)cc2oc1=O (stereo not given),-133% (active)
5,CC(C)Cc1cc(C(=O)Nc2cc(Br)ccc2O)no1,-135% (active)
6,Cn1c(COc2ccc(Cl)cc2)nc2ccccc2c1=O,-91.8% (active)
7,Oc1c(CN2CCN(c3ccc(F)cc3)CC2)cc(Cl)c2cccnc12,69.6%
8,C=CCNC(=O)/C=C/c1ccc(C(C)C)cc1,-129% (active)
9,COc1cccc(C(=O)Nc2ccc(N3CCN(C(=O)c4ccco4)CC3)cc2)c1,-184% (active)
10,NS(=O)(=O)c1ccc(NC(=S)NC(=O)c2cccc(Br)c2)cc1,-61.6% (active)
11,Nc1cccc(CCc2nc3ccccc3[nH]2)c1,-77.9% (active)
12,Cc1nn(CCOc2ccccc2)c(=O)n1-c1ccccc1F,-99.2% (active)
13,CCC(C)Cn1c(O)cc2nn(-c3nc4ccccc4s3)c(=O)c-2c1C (stereo not given),97.8%
14,O=C(Nc1ccccc1)c1ccc2nsnc2c1,-119% (active)
15,CC(=O)Oc1ccc(C(=O)Nc2nccs2)cc1,-98% (active)
16,O=C(c1cc(COc2c(F)cccc2F)on1)N1CCSCC1,-165% (active)
17,O=C(Nc1ccccc1)c1ccccc1NC(=O)C(F)(F)F,-85.9% (active)
18,Cc1ccccc1-c1n[nH]c(=S)n1/N=C/c1ccc(-c2ccccc2Br)o1,57.9%
19,COc1cccc(C(=O)NNC(=O)c2cccc(F)c2)c1,-79.5% (active)
20,O=C(Cn1cnc2c(cnn2-c2ccccc2)c1=O)NCc1ccccc1,-148% (active)
21,CC(O)c1ccc(OCCN(C)c2ccccn2)cc1 (stereo not given),-143% (active)
22,COC(=O)C1C(=O)c2c([nH]c(C(=O)OCCSC)c2C)CC1C (stereo not given),-117% (active)
23,CCCCCOc1ccc(CSC2=NCCN2)cc1[N+](=O)[O-],-150% (active)
24,COc1ccc(C(=O)O/N=C(\N)c2ccccn2)cc1[N+](=O)[O-],-177% (active)
